Laboratory results as given in PubChem BioAssay (NCI).
About 83,000 compounds went through this panel and 20% of them were active in at least one assay; those are over-represented in the sample as a whole.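 Growth was measured after 48 h exposure to one concentration of compound in 96-well plates. Values under 10 count as active.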 Unmarked numbers belong to inactive results. Calls of active or inactive are those of the source.

Tests used:
Test in all cases: NCI-60 one-dose screen, 48 h (100 = growth as untreated, 0 = no growth, -100 = all killed)
Settings in all cases: 10 µM unless noted
DU-145 prostate = tested on: DU-145 prostate
K-562 leukemia = tested on: K-562 leukemia
MALME-3M melanoma = tested on: MALME-3M melanoma
MDA-MB-231 breast = tested on: MDA-MB-231 breast
RXF 393 renal = tested on: RXF 393 renal
SF-268 CNS = tested on: SF-268 CNS
SF-295 CNS = tested on: SF-295 CNS
SF-539 CNS = tested on: SF-539 CNS
UACC-257 melanoma = tested on: UACC-257 melanoma
M14 melanoma = tested on: M14 melanoma
HCT-15 colon = tested on: HCT-15 colon
HT29 colon = tested on: HT29 colon
SNB-75 CNS = tested on: SNB-75 CNS
SNB-19 CNS = tested on: SNB-19 CNS
U251 CNS = tested on: U251 CNS
PC-3 prostate = tested on: PC-3 prostate
SK-MEL-5 melanoma = tested on: SK-MEL-5 melanoma
UACC-62 melanoma = tested on: UACC-62 melanoma
LOX IMVI melanoma = tested on: LOX IMVI melanoma
SK-MEL-28 melanoma = tested on: SK-MEL-28 melanoma

| Compound | growth (DU-145 prostate) | growth (K-562 leukemia) | growth (MALME-3M melanoma) | growth (MDA-MB-231 breast) | growth (RXF 393 renal) | growth (SF-268 CNS) | growth (SF-295 CNS) | growth (SF-539 CNS) | growth (UACC-257 melanoma) | growth (M14 melanoma) | growth (HCT-15 colon) | growth (HT29 colon) | growth (SNB-75 CNS) | growth (SNB-19 CNS) | growth (U251 CNS) | growth (PC-3 prostate) | growth (SK-MEL-5 melanoma) | growth (UACC-62 melanoma) | growth (LOX IMVI melanoma) | growth (SK-MEL-28 melanoma) |
| --- | --- | --- | --- | --- | --- | --- | --- | --- | --- | --- | --- | --- | --- | --- | --- | --- | --- | --- | --- | --- |
| NC(=S)c1cn(C2OC(CO)C(O)C2O)c2ncnc(N)c12 (stereo not given) | -18.8% (active) | -42.3% (active) | -30.5% (active) | -9.11% (active) | -55.9% (active) | -20.9% (active) | -3.13% (active) | -53.1% (active) | -1.27% (active) | -57.9% (active) | -11.2% (active) | 2.78% (active) | -8.8% (active) | 9.97% (active) | -7.25% (active) | 6.45% (active) | -73.7% (active) | -77.1% (active) | -22.9% (active) | -40.3% (active) |
| COC1CC2c3ccccc3C1C(C)=[N+]2C (stereo not given) | 110% | 110% | 88.7% | 99.5% | 98% | 107% | 94.2% | 102% | 95.6% | 103% | 101% | 96.6% | 71.7% | 100% | 99.1% | 84.8% | 106% | 91.8% | 94.7% | 145% |
| C#C[C@]1(OC(=O)CCCCCC)CC[C@H]2[C@@H]3CCC4=CC(=O)CC[C@@H]4[C@H]3CC[C@@]21C | 72.1% | 20.7% | 77.1% | 59.7% | 58.8% | 50.7% | 32.2% | 47.9% | 55% | 25.6% | 39.9% | 9.11% (active) | 81.5% | 53.7% | 50.9% | 32.7% | 20.5% | 25.6% | 8.13% (active) | 43.3% |
| COc1cccc(/C=C/[N+](=O)[O-])c1 | -2.85% (active) | 7.02% (active) | 89.8% | 87.6% | -60.7% (active) | 78.2% | 84.3% | 50.8% | 83.1% | 12.3% | -9.58% (active) | -48.6% (active) | 68.1% | 71.8% | 54.4% | 63.6% | 80.6% | 92.6% | -80.6% (active) | 50.2% |
| CCOC(=O)[C@@H](C)C[C@H](Cc1ccccc1)NC(=O)c1csc([C@@H](C[C@H](C(C)C)N(C)C(=O)[C@@H](NC(=O)[C@H]2C[C@H](O)CCN2C)C(C)C)OC(C)=O)n1 | 0.421% (active) | 6.81% (active) | 35.1% | 14.5% | 42.1% | 24.6% | -6.17% (active) | -18.5% (active) | 58.5% | -13% (active) | 9.76% (active) | 0.338% (active) | 10.6% | 21.8% | 10.1% | 24.5% | -4.08% (active) | 38.4% | 18.2% | 51.1% |
| COC(=O)[C@H](Cc1ccccc1)NC(=O)c1csc([C@@H](C[C@H](C(C)C)N(C)C(=O)[C@@H](NC(=O)[C@H]2CCCN2C)C2CC2)OC(C)=O)n1 | 7.69% (active) | 1.55% (active) | 62.9% | 6.1% (active) | 23.3% | 24.4% | -4.82% (active) | -24.9% (active) | 61.9% | 1.22% (active) | 18.7% | 8.98% (active) | 39.2% | 59.5% | 13.3% | 13.2% | 29.4% | 38.2% | 16.8% | 51.4% |
| O=[N+]([O-])c1cc([N+](=O)[O-])c(Cl)cc1Cl | -85.3% (active) | -9.49% (active) | -68.4% (active) | -86.5% (active) | -90.6% (active) | -80.2% (active) | -70.4% (active) | -83.2% (active) | -68.9% (active) | -96.8% (active) | -58.4% (active) | -53.3% (active) | -97.7% (active) | 7.75% (active) | -71.3% (active) | -14.7% (active) | 30.1% | -79% (active) | -91.1% (active) | -41.2% (active) |
| CO[C@H](C(=O)O)[C@@H]1Cc2cc3cc(OC4CC(OC5CC(O)C(O)C(C)O5)C(O)C(C)O4)c(C)c(O)c3c(O)c2C(=O)[C@H]1OC1CC(OC2CC(OC3CC(C)(O)C(O)C(C)O3)C(O)C(C)O2)C(O)C(C)O1 (stereo not given in full) | 21.5% | 11.8% | -10.4% (active) | 19.9% | -57.1% (active) | 29.3% | 11.2% | -23.1% (active) | 7.77% (active) | -8.35% (active) | 38.7% | 7.12% (active) | -55.1% (active) | 10.8% | 10.1% | 19.7% | -17.2% (active) | -68.1% (active) | -6.05% (active) | -5.84% (active) |
| CC12CCC3C(CCC4Cc5[nH]c6ccccc6c5CC43C)C1CCC2O (stereo not given) | -21.2% (active) | 5.1% (active) | 48.3% | 37.1% | -13.8% (active) | 47.5% | -10.7% (active) | 9.54% (active) | 74.1% | 20.6% | 33.2% | 10.7% | 31.7% | 28% | 20.1% | 34.5% | 2.53% (active) | 31.8% | 13.4% | 54.8% |
| C[C@@H]1C[C@@]2(C)[C@@H](CC[C@@H]3[C@@H]2CC[C@]2(C)C(=O)CC[C@@H]32)CC1=O | 108% | 93.1% | 118% | 103% | 49.7% | 102% | 90.7% | 95% | 113% | 96.9% | 103% | 91.8% | 86.2% | 96.7% | 101% | 97.3% | 114% | 99.4% | 98.5% | 76.7% |
| Oc1c(O)c(Cl)c(Cl)c(Cl)c1Cl | 47.5% | 24.2% | 64.7% | 44.8% | 7.31% (active) | 24.2% | 9.55% (active) | 20.9% | -9.22% (active) | 39.6% | 26.3% | 62.7% | 36.7% | 29.7% | 38.9% | 34.5% | 22.5% | 3.58% (active) | 24.4% | 51.4% |
| CC[C@H](C)[C@H](NC(=O)[C@H]1CCCCN1C)C(=O)N(C)[C@H](C[C@@H](O)c1nc(C(=O)N[C@@H](Cc2ccccc2)C[C@H](C)C(=O)O)cs1)C(C)C | 112% | 42.1% | 77.6% | 95.2% | 96.9% | 88.2% | 90.6% | 83.6% | 76.1% | 64.5% | 96.5% | 83.1% | 59.7% | 65.2% | 52.9% | 81.2% | 63.7% | 41.1% | 52.2% | 82.8% |
| COC(=O)[C@@H](C)C[C@H](Cc1ccccc1)NC(=O)c1csc([C@@H](C[C@H](C(C)C)N(C)C(=O)[C@@H](NC(=O)[C@H]2CCCCN2C)c2ccc(F)cc2)OC(C)=O)n1 | 6.65% (active) | 2.45% (active) | 65.8% | -9.8% (active) | 74.7% | 13.2% | 3.25% (active) | -17.9% (active) | 53.2% | -6.9% (active) | 15.5% | 6.87% (active) | 30.7% | 74.8% | 4.87% (active) | 15.8% | -46.3% (active) | 40% | 7.62% (active) | 49.6% |
| COc1ccc(/C(C)=C(\c2ccc(OCCN3CCOCC3)cc2)c2ccc(OC(=O)Cc3ccccc3)cc2)cc1 | 102% | 91% | 104% | 109% | 111% | 100% | 108% | 112% | 109% | 104% | 98.5% | 92.4% | 121% | 111% | 102% | 94.5% | 106% | 106% | 103% | 108% |
| COC(=O)CC[C@H](Cc1ccccc1)NC(=O)c1csc([C@@H](C[C@H](C(C)C)N(C)C(=O)[C@@H](NC(=O)[C@H]2CCCCN2C)C(C)C)OC(C)=O)n1 | 39.1% | 24.4% | 74.2% | 36.8% | 69.6% | 26.6% | 32% | 9.4% (active) | 66.6% | 20.2% | 57.6% | 5.29% (active) | 34.3% | 44.2% | 12.5% | 39.8% | -13.4% (active) | 34.4% | 29.3% | 77.3% |
